# Assay results taken from PubChem BioAssay (NCI).
# This is part of a sample that, as a whole, favours compounds with a hit. Of some 83,000 tested, about 20% had one in any assay.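 Plates (96-well) were seeded with cells, treated with compound at one concentration, and incubated for 48 hours before percent growth was determined.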 A number with no mark means an inactive call. The source made the active and inactive calls. How the source made its calls: active means growth percent below 10; inactive means the rest.
# Legend:
# Test in all cases: NCI-60 one-dose screen, 48 h (100 = growth as untreated, 0 = no growth, -100 = all killed)
# Conditions in all cases: 10 µM unless noted
# [1] = test system: K-562 leukemia
# [2] = test system: MALME-3M melanoma
# [3] = test system: MDA-MB-231 breast
# [4] = test system: RXF 393 renal
# [5] = test system: SF-268 CNS
# [6] = test system: SF-295 CNS
# [7] = test system: SF-539 CNS
# [8] = test system: UACC-257 melanoma
# [9] = test system: M14 melanoma
# [10] = test system: HCT-15 colon
SMILES,growth [1],growth [2],growth [3],growth [4],growth [5],growth [6],growth [7],growth [8],growth [9],growth [10]
COc1cc(C2CC(=O)Nc3c2cc(Br)c2ccccc32)cc(Br)c1OC (stereo unspecified),20.2%,39.9%,28%,35.8%,55.4%,-31.3% (active),74.4%,73.4%,48.2%,39.6%
Cc1cc(=O)n2n1-c1ccc(Cl)cc1NC(=O)C2,104%,103%,122%,104%,109%,98.2%,99%,89%,115%,101%
O=C(/C=C/c1ccccc1)CC(c1ccccc1)N1CCOCC1 (stereo unspecified),49.9%,138%,60.3%,102%,97.3%,98.7%,69.3%,98.8%,-35% (active),61.5%
C=C(C[C@@](O)(C(=O)Oc1ccccc1)C(=O)C1CCCCC1)c1ccccc1,107%,101%,99.9%,91.4%,99.6%,100%,98.4%,92.8%,106%,109%
CCCC[N+](CCCC)=c1ccc2nc3c(C)cc(N(CC)CC)cc3sc-2c1,-49.1% (active),-78.6% (active),-29.4% (active),-25.8% (active),10.4%,-24.4% (active),-62.5% (active),-41% (active),7.11% (active),-33.5% (active)
Cc1cc(NC(=O)Nc2cc(Cl)ccc2C)no1,80.8%,191%,100%,126%,100%,112%,94.1%,115%,109%,100%
O=C(C=C=Nc1ccccc1)C(=O)N=C=Cc1ccccc1,-18.8% (active),-20.9% (active),94.6%,-46% (active),69.1%,99.3%,85.1%,43.3%,44.2%,11.4%
CCOC(=O)c1ccccc1OC(=O)NNc1ccccc1,5.06% (active),82.1%,81.3%,124%,65.6%,49.1%,10.7%,85.8%,57.3%,46%
COc1ccc(OC)c(/C=C/c2nc(=S)n(-c3ccc(Cl)cc3)[nH]2)c1,22.4%,29.8%,87.2%,51.9%,73.7%,31.2%,39.5%,77.6%,31%,41.2%
CCCCCCCCCCCCCCCCCc1nccn1CCO,3.81% (active),89.7%,69.6%,72.3%,73.5%,144%,66.5%,90.2%,64.9%,8.52% (active)
COc1cc(C2CC(c3ccc(C)cc3)=NN2C(C)=O)ccc1Oc1ccnc2cc(Cl)ccc12 (stereo unspecified),93.3%,94.7%,35.7%,26.7%,41.9%,14.9%,23.1%,102%,106%,90.7%
COc1ccc(C2CC(c3ccc(OC)c(OC)c3)=NN2C(=O)c2cc(OC)c(OC)c(OC)c2)cc1 (stereo unspecified),28.3%,57.7%,12.6%,-21.4% (active),54.7%,4.28% (active),-14.5% (active),66.3%,-11.8% (active),32.8%
CN(CCOc1ccc(CC2SC(=O)NC2=O)cc1)c1ccccn1 (stereo unspecified),118%,88.3%,86.5%,110%,105%,98.9%,104%,98.4%,99.7%,96.2%
COc1ccc(CCN2CCCN3C2=Nc2ccccc2S3(=O)=O)cc1,15.6%,68.8%,49.1%,-0.424% (active),63.1%,14%,-28.2% (active),75.7%,31.1%,25.4%
Cc1ccc(C(C)C)cc1NC(=O)Nc1ccc([N+](=O)[O-])cc1,18.2%,6.64% (active),35.6%,90.8%,29.9%,4.2% (active),29%,-5.55% (active),22.3%,10.7%
NCCCc1nnc(CCC(=O)c2nc3ccccc3[nH]2)o1,98.5%,82.2%,89.8%,116%,115%,98.4%,101%,113%,109%,90%
O=C1C(=O)c2ccc(Br)cc2-c2cc(Br)ccc21,4.69% (active),70.4%,-23.4% (active),26.1%,22.4%,78.1%,117%,76.8%,68%,50.2%
O=C(Nc1cccc(-n2cc(-c3ccncc3)c(-c3ccc(O)c(Cl)c3)n2)c1)Nc1ccc(Cl)c(C(F)(F)F)c1,4.8% (active),-24% (active),-34.8% (active),-21% (active),3.1% (active),-25.7% (active),-19.3% (active),-19.5% (active),-34% (active),17.3%
CCCCSc1cc(C)nc(N)n1,94.8%,96.4%,104%,105%,98.8%,102%,95.7%,109%,99.2%,91.1%
COc1cc(C2C=C(c3ccc(C)cc3)Nc3nc(SC)[nH]c(=O)c32)ccc1Oc1ccnc2cc(Cl)ccc12 (stereo unspecified),75.6%,80.1%,73.6%,83.4%,59.6%,70.1%,100%,62.7%,85.1%,64%
CCOC(=O)c1c(C)nc(C)c(C(=O)OCC)c1-c1cccnc1,92.4%,111%,113%,131%,106%,112%,97.1%,108%,95%,97%
CCCc1cc(=O)n2c(C(=O)Nc3ccccc3OC)c(C(=O)Nc3ccc(F)cc3)sc2n1,3.51% [30 µM] (active),64.1% [30 µM],58.3% [30 µM],-19.5% [30 µM] (active),-16.3% [30 µM] (active),-18.7% [30 µM] (active),-47% [30 µM] (active),76.3% [30 µM],80.6% [30 µM],79% [30 µM]
CCC(CC)NCCCCCNc1cc(OC)cc2cccnc12,85.1%,119%,83.9%,88.1%,85.3%,113%,92%,101%,,92.6%
CC1SC(c2c(Cl)cccc2Cl)N(NC(=O)c2[nH]c3ccc(F)cc3c2-c2ccccc2)C1=O (stereo unspecified),71.6%,1.97% (active),0.445% (active),26.5%,44.3%,6.65% (active),71.5%,93.9%,,65.1%
CC(NC(=O)C(C)Oc1ccc(Cl)cc1Cl)C(=O)O (stereo unspecified),135%,98.6%,96.8%,120%,102%,97.8%,102%,94.6%,92.2%,98.3%
CC[N+](CC)(CCOCCOCC[N+](CC)(CC)Cc1ccc([N+](=O)[O-])cc1)Cc1ccc([N+](=O)[O-])cc1,98%,105%,91.3%,110%,98.6%,103%,105%,90.9%,101%,105%
CC(=O)c1nc2ccccc2n1CCn1cc(CC(N)C(=O)O)c2ccccc21 (stereo unspecified),92.5%,100%,77.3%,120%,110%,110%,101%,110%,,96.3%
CCC(O)C(C)(C)C (stereo unspecified),108%,117%,117%,111%,113%,97%,113%,99.3%,,102%
